Compounds with a hit are over-represented: about 1.3% of the library has one in this group of screens.
ADAM17 inh – inhibits human ADAM17. recombinant ADAM17, EDANS/DABCYL FRET peptide cleavage. inhibition, % at 6.95 µM. 370,000 tested, 0.83% active. AID 720648;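 active = inhibition above the mean of compounds lying between control limits plus 3 SD, set per campaign, cut at about 8.5% in these data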
Target sequence (P78536 215-824 limits assumed): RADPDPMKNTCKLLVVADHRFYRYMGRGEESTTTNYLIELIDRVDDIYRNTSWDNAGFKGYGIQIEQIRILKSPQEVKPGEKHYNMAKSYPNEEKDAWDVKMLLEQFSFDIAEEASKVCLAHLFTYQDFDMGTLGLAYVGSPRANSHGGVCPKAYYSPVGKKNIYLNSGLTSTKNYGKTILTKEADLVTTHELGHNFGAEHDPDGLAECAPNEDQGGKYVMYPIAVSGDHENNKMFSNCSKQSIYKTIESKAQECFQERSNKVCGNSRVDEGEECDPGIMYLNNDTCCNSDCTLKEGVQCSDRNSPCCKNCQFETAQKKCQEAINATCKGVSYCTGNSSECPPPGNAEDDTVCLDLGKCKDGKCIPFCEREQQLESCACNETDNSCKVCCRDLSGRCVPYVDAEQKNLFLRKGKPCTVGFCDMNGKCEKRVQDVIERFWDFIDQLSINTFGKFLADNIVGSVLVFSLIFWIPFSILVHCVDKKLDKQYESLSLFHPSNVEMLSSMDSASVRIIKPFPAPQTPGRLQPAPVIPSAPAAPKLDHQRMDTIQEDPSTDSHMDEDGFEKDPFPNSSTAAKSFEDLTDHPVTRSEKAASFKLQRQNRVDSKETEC
ADAM10 inh – inhibitors of human ADAM10. O14672. recombinant ADAM10, EDANS/DABCYL FRET peptide cleavage, 3 h. inhibition, % at 7 µM. 370,000 tested, 0.62% active;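 active = inhibition above a per-campaign cutoff equal to the mean of compounds falling between control-based bounds plus 3 SD, cut at about 20% in these data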
GC-B act – GC-B (human) receptor activation; P20594; HEK293-GC-B cells, CNP EC30, cGMP TR-FRET; 0% at EC30 CNP, 100% saturating CNP; activation, % at 10 µM; 370,000 tested, 0.11% active; AID 1920062;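 active = activation at 10 µM reaching about 35% in either raw or pattern-adjusted values, limit read from the data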
NPR1 activator – GC-A (human) enzyme activation; activation, % at 10 µM; HEK293 GC-A cells, cGMP TR-FRET, EC30 ANP; 0% at EC30 ANP, 100% saturating ANP; P16066; 370,000 tested, 0.14% active; AID 1671463; in the data active = activation above about 40%
ADAM10 confirm – confirmation of inhibitors of human ADAM10 | shares compounds with ADAM10 inh | inhibition, % at 6.95 µM | ADAM10 QFRET peptide cleavage, EDANS fluorescence | 2,100 tested, 1% active;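 active = inhibition above about 20% chosen separately for each screening run, limit read from the data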
ADAM17 ctr – counter-screen for ADAM10 exosite inhibitors: inhibitors of human ADAM17; ADAM17 QFRET peptide cleavage, EDANS fluorescence; shares compounds with ADAM10 inh; AID 743214; inhibition, % at 6.95 µM; 2,100 tested, 0.5% active;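 active = mean triplicate inhibition above the solvent-only control wells' mean plus 3 SD, cut at about 12% in these data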
ADAM10 ctr – inhibits human ADAM10 in ADAM17 exosite counter-screen | shares compounds with ADAM17 inh | 2,900 tested, 47% active | inhibition, % at 6.95 µM | recombinant ADAM10, EDANS/DABCYL FRET peptide cleavage, 3 h | AID 743256;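 active = mean inhibition over the triplicate runs exceeds the activity threshold set in the earlier primary screen, cut at about 20% in these data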
ADAM17 confirm – human ADAM17 inhibition, confirmation; recombinant ADAM17, EDANS/DABCYL QFRET peptide cleavage; 2,900 tested, 65% active; inhibition, % at 6.95 µM; shares compounds with ADAM17 inh;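 active = mean inhibition across replicates above the hit cutoff set in the primary screen, cut at about 8.5% in these data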
Numbers stand for hits; . = inactive; / = not tested or not shown.

SMILES	ADAM17 inh	ADAM10 inh	GC-B act	NPR1 activator	ADAM10 confirm	ADAM17 ctr	ADAM10 ctr	ADAM17 confirm
CC(C)CCNC(=O)NC(=O)CSc1nnc(COc2ccccc2Cl)o1	9.8	23	.	.	.	.	.	.
Cc1ccccc1N=C(NOCc1ccc(Cl)cc1Cl)c1nonc1N	9.6	20	.	.	.	.	33	24
Oc1c(C(c2ccc(Cl)cc2)N2CCCC2)cc(Cl)c2cccnc12 (centres undefined)	.	.	.	.	/	/	/	/
O=C1CC(N(CCc2ccccc2)C(=S)Nc2cc(Cl)ccc2Cl)C(=O)N1c1c(Cl)cccc1Cl (centres undefined)	12	21	.	.	.	.	24	13
COc1cccc(C2NC(=O)CCC2[N+](=O)[O-])c1 (centres undefined)	.	.	.	.	/	/	/	/
O=[N+]([O-])c1ccccc1/C=C/C=Nn1c(-c2ccc(F)cc2)n[nH]c1=S	.	.	.	.	/	/	/	/
CCCCN1C(=O)C(CC(=O)NC(c2ccccc2)c2ccccc2)CC(C(=O)N(C(C)C)C(C)C)=C1C (centres undefined)	.	.	.	.	/	/	/	/
CN1OC[C@@H]2CN(C(=S)NCCc3ccccc3)[C@H](c3ccccc3Br)C[C@@H]21	.	.	.	.	/	/	/	/
CC(C)C[C@H](NC(=O)c1nc[nH]c1C(=O)NCCCCCNC(=O)OC(C)(C)C)C(=O)OC(C)(C)C	9.8	23	.	.	.	.	35	15
CCN(CC)S(=O)(=O)c1ccc(C)c(NC(=S)NNC(=O)C2CC2)c1	9.7	24	.	.	.	.	.	.
COc1ccc(-c2ccc(C(=O)NCc3ccc(C(F)(F)F)cc3)c3occc23)c(C)c1	.	.	.	.	/	/	/	/
CC(C)C[C@H](NC(=O)c1[nH]cnc1C(=O)N[C@@H](C)C(=O)OC(C)(C)C)C(=O)OC(C)(C)C	25	40	.	.	.	.	33	19
COc1ccc(C2C3C(=O)N(Cc4ccccc4)C(=O)C3ON2c2ccccc2)c(OC)c1OC (centres undefined)	11	21	.	.	.	.	32	17
CCCCCn1c(C)c(CC(=O)Nc2ccc(Oc3cccnc3)c(C)c2)c2ccccc21	.	.	.	.	/	/	/	/
O=C1CCC[C@H]2C[C@H](NCc3cccs3)CC[C@]23CCCN13	.	.	.	.	/	/	/	/
COC(=O)[C@]12C[C@H](CC(=O)NCc3cccc4ccccc34)C(=O)N(Cc3ccco3)C1=C[C@H](C1CCCC1)O[C@@H]2C	14	22	.	.	.	.	34	17
O=C(c1ccco1)C(O)c1ccco1 (centres undefined)	.	.	.	.	/	/	/	/
O=C(c1cc(COc2cccc(C(F)(F)F)c2)on1)N1C[C@@H]2CCC[C@H]1C2	.	.	.	.	/	/	/	/
Cc1cccc(C(=O)Nc2cccc(NC(=O)c3ccccc3)c2)c1	10	26	.	.	.	.	.	11
O=C(NCCC1=CCCCC1)c1ccc2c(c1)N(Cc1ccccc1)C(=O)CS2	17	27	.	.	.	.	26	13
CCN1C(=O)C(CC(=O)Nc2ccc(OC)cc2)N(Cc2ccc(OC)c(OC)c2)C1=S (centres undefined)	.	.	.	.	/	/	/	/
COc1ccc(NC(=O)C2(C)Cc3c(-c4cccc(C(F)(F)F)c4)ccnc3O2)cn1 (centres undefined)	12	26	.	.	.	.	.	12
COc1ccc([C@@H]2[C@@H]3C(=O)N(C(C)(C)C)C(=O)[C@@H]3[C@]3(CC(C)C)C(=O)N(c4cccc(Br)c4)C(=O)N23)cc1	10	27	.	.	.	.	23	16
C[C@H](CO)N1C[C@H](C)[C@@H](CN(C)Cc2ccc(Cl)c(Cl)c2)Oc2c(NS(=O)(=O)c3ccc(F)cc3)cccc2C1=O	.	.	.	.	/	/	/	/
CCOc1ccc(Br)cc1S(=O)(=O)Nc1ccc(Cl)c(S(=O)(=O)N(C)C)c1	.	.	.	.	/	/	/	/
SMILES	ADAM17 inh	ADAM10 inh	GC-B act	NPR1 activator	ADAM10 confirm	ADAM17 ctr	ADAM10 ctr	ADAM17 confirm
COc1ccc(OC)c(NC(=O)C2C3C=CC(C3)C2C(=O)NCc2ccccn2)c1 (centres undefined)	9.6	30	.	.	.	.	.	.
COc1ccc(OC)c(-c2csc(NC(=O)COC(=O)C3(C)CC3(Cl)Cl)n2)c1 (centres undefined)	18	39	.	.	.	.	.	12
Cc1ccc(NS(=O)(=O)c2cc(C(=O)NCCSc3ccc(C)cc3)ccc2C)cc1	12	23	.	.	.	.	38	20
COc1ccc(OC)c(NC(=O)CNC(c2ccccc2)c2ccccc2)c1	13.9	24.5	.	.	.	.	37.0	14.0
O=S(=O)(Nc1ccc2c(c1)OCCO2)c1ccc2oc3ccccc3c2c1	11	24	.	.	.	.	26	14
CC1(C(=O)Nc2cccc(Oc3ccccc3)c2)Cc2c(-c3ccccc3)ccnc2O1 (centres undefined)	.	.	.	.	/	/	/	/
COc1ccc(OC)c(-c2csc(NC(=O)CSc3ccccc3)n2)c1	10	20	.	.	.	.	25	11
O=C(Cc1c(Sc2ccccc2)c2ccccc2n1Cc1ccccc1)NCCO	14	30	.	.	.	.	.	9.1
CC(C)C[C@H](NC(=O)c1nc[nH]c1C(=O)N[C@@H](CCCCNC(=O)OC(C)(C)C)C(=O)OC(C)(C)C)C(=O)OC(C)(C)C	.	.	.	.	/	/	/	/
O=C(C1CCC(Cn2c(=O)[nH]c3ccccc3c2=O)CC1)N1CCN(c2ccccc2)CC1 (centres undefined)	.	.	.	.	/	/	/	/
O=C(CCc1c[nH]c2ccccc12)OCc1ccc(Br)cc1	12	23	.	.	.	.	.	11
CC(C)(C)OC(=O)NCc1ccc(CNC(=O)c2[nH]cnc2C(=O)N[C@@H](Cc2ccccc2)C(=O)OC(C)(C)C)cc1	14	42	.	.	.	.	56	27
C[C@@H](OC(=O)c1[nH]cnc1C(=O)NCc1ccc(CNC(=O)OC(C)(C)C)cc1)c1ccccc1	25	40	.	.	.	.	22	12
COC(=O)[C@H]1C[C@H](OC(=O)NC2CCCC2)[C@@]2(O)CN(S(=O)(=O)c3ccc(C)cc3)CC2[C@H]1C(=O)OC (some centres undefined)	.	.	.	.	/	/	/	/
S=C(NCCCN1CCOCC1)N1CCN(c2cccc(Cl)c2)CC1	.	.	.	.	/	/	/	/
CC(C)(C)c1ccc(C(=O)NCC(=O)N2CCC3(CC2)NCCc2[nH]cnc23)cc1	.	.	.	.	/	/	/	/
C/C(Cc1ccccc1)=N\NC(=O)CNC(=O)c1ccccc1F	.	.	.	.	/	/	/	/

Source: PubChem
